Molecules are shown by their SMILES.

In assay [1] the target is T1, Aspartate--tRNA(Asp/Asn) ligase (Mycobacterium tuberculosis (strain ATCC 25618 / H37Rv)) (UniProt P9WFW3). Note: in the data most compounds retested in dose-response had high values.
T1 sequence (whole entry): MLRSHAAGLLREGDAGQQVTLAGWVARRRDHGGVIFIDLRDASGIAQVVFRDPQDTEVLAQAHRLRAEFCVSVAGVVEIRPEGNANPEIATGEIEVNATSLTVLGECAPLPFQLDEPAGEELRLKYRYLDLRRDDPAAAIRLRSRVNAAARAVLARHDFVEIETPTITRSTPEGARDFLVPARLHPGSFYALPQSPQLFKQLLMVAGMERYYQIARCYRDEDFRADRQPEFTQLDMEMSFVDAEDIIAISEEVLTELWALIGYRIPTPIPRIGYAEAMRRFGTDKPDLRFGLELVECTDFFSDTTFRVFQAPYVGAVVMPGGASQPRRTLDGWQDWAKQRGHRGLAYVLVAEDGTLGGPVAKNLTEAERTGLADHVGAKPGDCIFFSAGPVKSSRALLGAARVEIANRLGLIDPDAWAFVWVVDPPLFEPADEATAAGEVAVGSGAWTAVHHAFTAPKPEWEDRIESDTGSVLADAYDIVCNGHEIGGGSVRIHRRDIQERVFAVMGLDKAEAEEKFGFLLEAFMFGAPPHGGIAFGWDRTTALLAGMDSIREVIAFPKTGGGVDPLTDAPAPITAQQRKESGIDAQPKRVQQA
Description: Assay for Asp RNA synthetase-1 from Mycobacterium tuberculosis. It is filed as functional. The arrangement: scale not given: direction of the effect not stated beside the values. The following applies: 30 µM.

Assay [2] has as its target Shiga toxin 2 (Escherichia coli O157:H7) (UniProt P09385+P09386). Put plainly: E. coli 0.157:H7 Shiga Toxin SOP - stx2 screening assay. It is filed as functional. The arrangement: scale not given: direction of the effect not stated beside the values. The following applies: 30 µM.

Regarding `CCc1noc(C(C)N2CCN(Cc3ncc(C(C)(C)C)o3)CC2)n1` (configuration not stated), the Percent Effect in assay [1] was -1.28%; in assay [2] it was 23.4%.

Consider `CC(C)N1CCN(C(=O)Nc2cnn(CC(N)=O)c2)CC1`, for which the results for the Percent Effect in assay [1] and in assay [2] were -5.08% and -11.9%, respectively.

`CCC1CCCCCN1C(=O)c1nnc2ccccc2c1N` (configuration not stated): the values for the Percent Effect in assay [1] and in assay [2] were -3.53% and -2.87%, respectively.

Turning to `CN(C)c1cncc(C2CCN(C(=O)CO)CC2)n1`, the Percent Effect in assay [1] stood at 2.1%; in assay [2], 7.95%.

As to `CC(C)c1nc(C2CCCN2C(=O)c2ccc(N(C)C)nn2)no1` (configuration not stated), the Percent Effect came out at 5.45% in assay [1] and 18.3% in assay [2].

For the compound `Cn1cnc(-c2cc(C(=O)N3CCOCC3)c3ccccn23)c1`, the Percent Effect was 1.18% in assay [1] and -6.75% in assay [2].

As for `O=C(Nc1cc(C(F)(F)F)c[nH]c1=O)N1CCCSCC1`, the Percent Effect was 5.77% in assay [1] and 8.92% in assay [2].

Consider `CC(C)N(CC(N)=O)Cc1csc(COc2ccc(F)cc2)n1`, for which the figures for the Percent Effect in assay [1] and in assay [2] were -2.28% and 1.96%, respectively.

On to `COc1cccc(CNCc2nnc3n2CC(C(F)(F)F)CC3)c1` (configuration not stated), for which the Percent Effect in assay [1] was -0.0987%; in assay [2], -19.1%.

For the compound `CN(Cc1nc(C2CC2)no1)C1CCCN(c2cccnn2)C1` (configuration not stated), the Percent Effect in assay [1] was -4.8%; in assay [2], 0.986%.

With `CN1CCc2cc(C(CNS(=O)(=O)c3cccs3)N3CCCC3)ccc21` (configuration not stated), the Percent Effect in assay [1] was -0.102%; in assay [2], -6.23%.

Turning to `CCn1cc(C(=O)NC2CCN(S(C)(=O)=O)CC2)c2ccccc21`, the Percent Effect was -0.607% in assay [1] and -0.257% in assay [2].

In the case of `O=C(NCc1ccccn1)NC1CCOc2ccccc21` (configuration not stated), the Percent Effect is -6.21% in assay [1] and -20.3% in assay [2].

Regarding `COc1cccc(CNc2c(C)cnc3c2c(=O)n(C)c(=O)n3C)c1`, the Percent Effect in assay [1] was -3.02%; in assay [2] it was -31.1%.

On to `O=C1CO[C@@H]2CN(Cc3cccs3)C[C@H]2N1CC1CC1`, for which the Percent Effect in assay [1] is 12.1%; in assay [2], -3.56%.

As to `c1ccc(-c2nc(CNC3CCc4ncnn4C3)co2)cc1` (configuration not stated), the Percent Effect in assay [1] is -3.79%; in assay [2] it was -10.8%.

In the case of `Cc1nc(N)sc1C(=O)N1CCCC(c2nccn2CCCN(C)C)C1` (configuration not stated), the Percent Effect in assay [1] was -0.893%; in assay [2], 12.2%.

Consider `O=C(c1cnccn1)N1CCc2onc(CN3CCOCC3)c2C1`, for which the Percent Effect in assay [1] is -0.84%; in assay [2] it was -5.1%.

As for `COC(C(=O)N1CCCN(Cc2cscn2)CC1)c1ccccc1` (configuration not stated), the Percent Effect in assay [1] came out at 0.144%; in assay [2] it was 3.66%.

Regarding `COc1ccc(OC)c(C(C)Nc2nc3c(C)nn(C)c3c(=O)n2C)c1` (configuration not stated), the Percent Effect in assay [1] is 4.76%; in assay [2] it was -69.5%.

On to `COc1cc(CN(C)C(=O)Cc2c(C)nn(C)c2C)ccc1OC(F)F`, for which the Percent Effect was -2.09% in assay [1] and -4.8% in assay [2].

On to `CCc1nccn1C1CCCN(C(=O)c2cnn(C)c2C2CC2)C1` (configuration not stated), for which the Percent Effect is -4.23% in assay [1] and 21.1% in assay [2].

With `Cc1cc(C)n(C2CCCN(C(=O)c3ccc(NC4CC4)nc3)C2)n1` (configuration not stated), the Percent Effect in assay [1] was -1.9%; in assay [2], 27%.

Turning to `c1ccc(CCCN2CC(n3cccn3)C2)cc1`, the Percent Effect in assay [1] was -4.05%; in assay [2] it was -12.1%.

Consider `Cc1noc(NC(=O)c2ccc(Br)s2)n1`, for which the Percent Effect in assay [1] was 2.08%; in assay [2], 49.8%.

`Cc1cc(C)n(CC2CCCN2CCS(=O)(=O)c2ccccc2)n1` (configuration not stated): the Percent Effect in assay [1] is -0.833%; in assay [2], -9.51%.

Regarding `Cc1cccc(CN(Cc2ccc(C)o2)C2CC(C)(C)NC(C)(C)C2)n1`, the Percent Effect was -1.8% in assay [1] and 3.65% in assay [2].

`Cc1ccc(C(=O)N2CCN(CCc3cccs3)CC2)c(=O)[nH]1`: the Percent Effect in assay [1] is -1.83%; in assay [2], -29.5%.

Consider `CNc1cc2c(nn1)CCN(C(=O)c1cc(F)cc(F)c1)C2`, for which the Percent Effect in assay [1] is -0.49%; in assay [2] it was 12.4%.

On to `CCN1CC2(CC1=O)CN(Cc1cnn(C)c1)CCN(C(C)=O)C2` (configuration not stated), for which the Percent Effect is 1.68% in assay [1] and -2.37% in assay [2].

For the compound `O=C(Cc1ccccn1)N1CCN(C(=O)c2cccc3[nH]ncc23)CC1`, the figures for the Percent Effect in assay [1] and in assay [2] were -2.75% and 1.83%, respectively.

Turning to `CC1CCc2nc(O)c(C(=O)NCCN(C)C)cc2C1` (configuration not stated), the figures for the Percent Effect in assay [1] and in assay [2] were -0.552% and -8.38%, respectively.

In the case of `COC(=O)c1ccc2ccn(CC3CCNC3)c(=O)c2c1` (configuration not stated), the Percent Effect in assay [1] is 3.08%; in assay [2], -45.4%.

In the case of `O=C(Cn1cc(I)cn1)Nc1cccnc1`, the Percent Effect in assay [1] is 1.95%; in assay [2], -36.6%.

Regarding `CC(C)NC(=O)N1CCC(n2ccc(C(F)(F)F)n2)CC1`, the Percent Effect in assay [1] is -2.88%; in assay [2], -0.886%.

`O=C(NCc1cccnc1)C1CC(=O)N(CC2CC2)C1` (configuration not stated): the Percent Effect was -3.29% in assay [1] and -8.28% in assay [2].

As to `COc1ccc(CCC(=O)NC2CCC(O)CC2)cc1OC` (configuration not stated), the results for the Percent Effect in assay [1] and in assay [2] were -2.67% and 33%, respectively.

Consider `Cc1nnc(C(C)N2CCN(Cc3ccc(C#N)cc3)CC2)o1` (configuration not stated), for which the Percent Effect was -2.07% in assay [1] and 20% in assay [2].

As for `CCN1CCOC(CNCc2ccccn2)C1` (configuration not stated), the Percent Effect was found to be 1.04% in assay [1] and 12.2% in assay [2].

Regarding `CCc1nc(CN2CCCN(C(=O)CCSC)CC2)cs1`, the Percent Effect in assay [1] is -2.35%; in assay [2] it was -65.7%.

Consider `O=C(Cc1n[nH]c2ccccc12)N1CCC(Nc2cccnn2)CC1`, for which the values for the Percent Effect in assay [1] and in assay [2] were 2.78% and -16.9%, respectively.

On to `O=C(C1CCC1)N1CCCC1c1nnc2n1CCCCC2` (configuration not stated), for which the values for the Percent Effect in assay [1] and in assay [2] were -0.296% and -16%, respectively.

In the case of `CC1=Nc2c(c(=O)[nH]n2C(C)C)C(c2ccc(F)c(F)c2)S1` (configuration not stated), the Percent Effect was determined as 1.86% in assay [1] and 22.2% in assay [2].

For the compound `Cc1ccc(C2CSCCN2C(=O)c2ccsc2)o1` (configuration not stated), the Percent Effect is 3.37% in assay [1] and 16.4% in assay [2].

In the case of `O=C(NCCN1CCNCC1)c1nc2ccccc2c(=O)[nH]1`, the Percent Effect was 2.9% in assay [1] and -55.8% in assay [2].

Take `O=C(c1cccc(N2CCCC2=O)c1)N1CCCC(n2cncn2)C1` (configuration not stated): the Percent Effect in assay [1] is -4.55%; in assay [2] it was 17.8%.

With `CC(C)CN1CCN(C)C2(CCN(Cc3ccsc3)CC2)C1=O`, the Percent Effect in assay [1] is 1.25%; in assay [2], -3.28%.

On to `CN(C)C(=O)[C@@H]1C[C@@H]2CCN(Cc3nccs3)C[C@@H]2O1`, for which the Percent Effect in assay [1] came to 1.05%; in assay [2], 2.36%.

`CC1CCCCN1CCNC(=O)c1ccn(-c2ccc(F)cc2)n1` (configuration not stated): the Percent Effect in assay [1] is 3.98%; in assay [2], -12.3%.

Consider `O=C(NCCN1CCOCC1)NCC(O)c1cccc(F)c1` (configuration not stated), for which the Percent Effect is 2.52% in assay [1] and 4.91% in assay [2].

Turning to `CN1CC(c2ccccc2)CC12CCN(C(=O)c1cncc(Cl)c1)CC2` (configuration not stated), the values for the Percent Effect in assay [1] and in assay [2] were 0.408% and 12.5%, respectively.

These data come from ChEMBL document CHEMBL3988442, “University of Dundee, Small-Polar-MMV Screening Library” (2021).
